SMARCA2 act: activators of SMARCA2 function; MG213 cells, MMTV-luciferase reporter, dexamethasone, overnight; 1% of 370,000 active; activation, % at 9.1 µM; AID 652017; in the data active means activation above about 7.8%;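 further: 0% = vehicle wells and 100% = reference activator wells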
DAX1 inh-1: inhibits human nuclear receptor DAX1; HEK293 Gal4-DAX1 luciferase reporter, luminescence; inhibition, % at 6.75 µM; 0.99% of 340,000 active; AID 504766;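 active means inhibition above the mean over all tested compounds plus 3 SD, cut at about 4.2% in these data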;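 further: 0% = DAX1-transfected cells with DMSO and 100% = empty-vector control cells with DMSO; inhibition shows as a rise in luminescence from relieved DAX1 repression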
Target sequence (P51843 207-470 limits assumed): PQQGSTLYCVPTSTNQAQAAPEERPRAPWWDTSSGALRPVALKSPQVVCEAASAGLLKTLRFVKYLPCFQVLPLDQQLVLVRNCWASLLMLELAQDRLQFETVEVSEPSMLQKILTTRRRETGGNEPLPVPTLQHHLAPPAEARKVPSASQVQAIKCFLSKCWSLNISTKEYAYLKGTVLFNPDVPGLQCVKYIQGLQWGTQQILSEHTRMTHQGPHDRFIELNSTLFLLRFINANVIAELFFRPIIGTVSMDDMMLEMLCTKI
ssDAF-12 act: activators of S. stercoralis DAF-12 nuclear receptor; HEK293 ssDAF-12/GRIP1 lit1-tk-luc reporter, luminescence; % of 3 µM dafachronic acid response; 1% of 370,000 active; activation, % at 6.8 µM;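 active means activation above the mean over all tested compounds plus 3 SD, cut at about 0.9% in these data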;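 further: 0% = DMSO-only wells and 100% = 3 µM delta7-dafachronic acid wells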
hcDAF-12 act: activators of H. contortus DAF-12 nuclear receptor; HEK293 hcDAF-12 lit1-tk-luc reporter, luminescence; 0% DMSO, 100% Δ7-dafachronic acid; activation, % at 6.8 µM; 1.4% of 370,000 active;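 active means activation above the mean of all tested compounds plus 3 SD, cut at about 5.5% in these data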;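 further: 100% = response to 3 µM Δ7-dafachronic acid high control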
DAX1 inh-2: blocks DAX1 repression of SF-1 activated StAR promoter. HEK293T StAR-luciferase reporter, SF-1/DAX-1 repression relief. 1.1% of 370,000 active. inhibition, % at 6.8 µM. AID 652010;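 active means inhibition above the mean over all tested compounds plus 3 SD, cut at about 3.6% in these data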;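 further: 0% = DAX-1 cells with DMSO and 100% = cells lacking DAX-1 with DMSO; higher inhibition means more luminescence from relief of DAX-1 repression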
hgDAF12 agonist: activates the H. glycines DAF-12 receptor ligand-binding domain. HEK293 GAL4-hgDAF12 UAS-luciferase reporter, agonist luminescence; normalized to butyrate control. activation, % at 6.8 µM. 1.8% of 370,000 active. AID 687014;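 active means activation above a cutoff set at the mean of all screened compounds plus 3 SD, cut at about 10% in these data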;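 further: 0% = DMSO wells and 100% = sodium butyrate wells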
Active calls of the source: *. This is a sample that favours compounds with a hit; in the whole collection about 4.8% have one here.

How did Cc1ccnc(NC(=O)CCC(=O)c2cccs2)c1 do in these assays?
SMARCA2 act: -1; DAX1 inh-1: -5; ssDAF-12 act: -1; hcDAF-12 act: 2; DAX1 inh-2: 4.0*; hgDAF12 agonist: 1

What do the screens show for `COCCc1nc2ccc(C(=O)N3CCCCC3COC)cc2o1` (centres undefined)?
SMARCA2 act: -1; DAX1 inh-1: 1; ssDAF-12 act: 0; hcDAF-12 act: -3; DAX1 inh-2: 1; hgDAF12 agonist: 1

Results for Cc1c(N=Cc2ccc(O)c(Br)c2)cccc1[N+](=O)[O-] ?
SMARCA2 act: -1; DAX1 inh-1: 0; ssDAF-12 act: 1.1*; hcDAF-12 act: 6.1*; DAX1 inh-2: 0; hgDAF12 agonist: 2

What do the screens show for `COC(=O)CSC1=C(C#N)C(c2ccc3c(c2)OCO3)C2=C(CCCC2=O)N1` (centres undefined)?
DAX1 inh-1: 0

Results for COc1ccc(-c2ccnc(-c3ccc(O)cc3)n2)cc1 ?
SMARCA2 act: 0; DAX1 inh-1: -2; ssDAF-12 act: -1; hcDAF-12 act: 2; DAX1 inh-2: -1; hgDAF12 agonist: 8

Results for Cn1c(C(C#N)C(=O)Cc2cccc3ccccc23)nc2ccccc21 (centres undefined) ?
SMARCA2 act: -2; DAX1 inh-1: 0; ssDAF-12 act: -1; hcDAF-12 act: 0; DAX1 inh-2: 1; hgDAF12 agonist: 1

What do the screens show for `O=C(O)[C@@H]1Cc2ccccc2N1`?
SMARCA2 act: -3; DAX1 inh-1: 4; ssDAF-12 act: 1.0*; hcDAF-12 act: 4; DAX1 inh-2: -1; hgDAF12 agonist: -2

Results for CC(C)(C)C(=O)O/N=C(\N)COc1cccc(Cl)c1 ?
SMARCA2 act: -15; DAX1 inh-1: 6.9*; ssDAF-12 act: -1; hcDAF-12 act: 2; DAX1 inh-2: 0; hgDAF12 agonist: 5

What do the screens show for `O=C(CN1CCN(Cc2ccccc2)CC1)NCC1COc2ccccc2O1` (centres undefined)?
SMARCA2 act: -1; DAX1 inh-1: 1; ssDAF-12 act: -2; hcDAF-12 act: 0; DAX1 inh-2: -1; hgDAF12 agonist: 0

How did CCc1ccc(CNC(=O)Cn2nc(-c3ccccc3)ccc2=O)cc1 do in these assays?
SMARCA2 act: 3; DAX1 inh-1: 0; ssDAF-12 act: -1; hcDAF-12 act: 0; DAX1 inh-2: 0; hgDAF12 agonist: 2

What do the screens show for `Cc1cccc(S(=O)(=O)N(C)C[C@H]2OCc3cnnn3CCCC(=O)N([C@H](C)CO)C[C@H]2C)c1`?
SMARCA2 act: 4; DAX1 inh-1: 4.4*; ssDAF-12 act: 1; hcDAF-12 act: 0; DAX1 inh-2: 1; hgDAF12 agonist: 1

How did CCn1c(CC(=O)Nc2ccccc2F)nnc1SCC(=O)NC1CCCC1 do in these assays?
SMARCA2 act: -2; DAX1 inh-1: -1; ssDAF-12 act: -1; hcDAF-12 act: -2; DAX1 inh-2: 0; hgDAF12 agonist: 1

What do the screens show for `CC(=O)N[C@@H](Cc1c[nH]c2ccccc12)C(=O)OCC(=O)Nc1ccc2c(c1)OCO2`?
SMARCA2 act: -2; DAX1 inh-1: 0; ssDAF-12 act: -1; hcDAF-12 act: -1; DAX1 inh-2: -7; hgDAF12 agonist: -1

Results for CCCNC(=O)c1ccc(S(=O)(=O)c2ccc(OC)cc2)c([N+](=O)[O-])c1 ?
SMARCA2 act: -4; DAX1 inh-1: 0; ssDAF-12 act: -2; hcDAF-12 act: -5; DAX1 inh-2: -1; hgDAF12 agonist: -4

Results for CC(=O)Oc1cc(O)c2c(=O)c(OC(C)=O)c(-c3ccc(OC(C)=O)c(OC(C)=O)c3)oc2c1 ?
DAX1 inh-1: 4.5*

How did COCCNC(=O)C(=O)NNS(=O)(=O)c1ccc(Cl)cc1 do in these assays?
SMARCA2 act: 1; DAX1 inh-1: 4.5*; ssDAF-12 act: -2; hcDAF-12 act: 0; DAX1 inh-2: 0; hgDAF12 agonist: -1
